TDP1 cell CPT: growth inhibition of DT40 Tdp1-/-;hTDP1 cells with camptothecin (screen for TDP1 inhibitors); chicken DT40 Tdp1-/-;hTDP1 cells + 20 nM CPT, ATP luminescence, 48 h; Potency, µM (series often up to 46.2 µM), inactives show at the top dose activity change, negative = growth inhibition, hits mostly inhibitors; actives 12% (n = 420,000); AID 686979; further: nearly all actives have a fitted effect of over 55% in size
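Chicken DT40 Tdp1-/- cells complemented with human TDP1, 400 cells/well, exposed to compounds plus 20 nM camptothecin for at least 48 h at 37 C; viability read as ATP content by CellTiter-Glo luminescence.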
GCN5L2 inh: GCN5L2 (KAT2A) acetyltransferase inhibition; GCN5L2 HAT assay, ThioGlo1 CoA-SH fluorescence; Potency, µM (top dose mostly 58.9 µM), inactives show at the top dose activity change, negative = inhibition, most hits filed as inhibitors; actives 0.21% (n = 390,000); AID 504327
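GCN5L2 (20 nM) in 50mM HEPES pH 7.5, 0.1mM EDTA, 0.01% Tween-20 preincubated 15 min with compounds at room temperature. Reaction started with H3(1-25) 75uM, acetyl-CoA 70uM, ThioGlo1 50uM; CoA-thiol fluorescence (Ex340/Em540) read at 0 and 20 min.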
TDP1 cell noCPT: qHTS for Inhibitors of human tyrosyl-DNA phosphodiesterase 1 (TDP1): qHTS in cells in absence of CPT. Potency, µM (highest dose often 46.2 µM), without a hit: at the top dose activity change, negative = growth inhibition, most hits filed as inhibitors. AID 686978, 2013. DT40 Tdp1-/- hTDP1 cells, no CPT, ATP luminescence, 48 h. actives 15% (n = 420,000); further: nearly all actives have a fitted effect of over 55% in size
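Compound effects on proliferation are scored in DT40 Tdp1-/-;hTDP1 cells in the absence of CPT. ATP levels (CellTiter-Glo luminescence) are recorded after a ≥48 hr, 37 °C incubation.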
TDP1 inh: TDP1 (human) enzyme inhibition | Q9NUW8 | recombinant TDP1, AlphaScreen DNA substrate cleavage | Potency, µM (series often up to 130 µM), for inactives: top-dose activity change, negative = inhibition, usual class: inhibitors | actives 0.28% (n = 350,000) | AID 485290; further: nearly all actives have a fitted effect of over 40% in size
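Tdp1 1 nM final; 15 min RT w/ cpd; substrate 15 nM, 5 min; beads 10 ug/ml, 10 min; AlphaScreen read. Neg ctrl: no enzyme.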
PLK1 PBD inh: inhibitors of human PLK1 polo-box domain binding; Plk1 PBD binding of FITC phosphopeptide, fluorescence polarization; actives 2.8% (n = 360,000); Potency, µM, inactives show max response, negative = inhibition, usual class: inhibitors; AID 720504; further: series mostly up to about 57 µM; nearly all actives have a fitted effect of over 65% in size
Target sequence (P53350 whole entry, looked up, the tested form may be a part): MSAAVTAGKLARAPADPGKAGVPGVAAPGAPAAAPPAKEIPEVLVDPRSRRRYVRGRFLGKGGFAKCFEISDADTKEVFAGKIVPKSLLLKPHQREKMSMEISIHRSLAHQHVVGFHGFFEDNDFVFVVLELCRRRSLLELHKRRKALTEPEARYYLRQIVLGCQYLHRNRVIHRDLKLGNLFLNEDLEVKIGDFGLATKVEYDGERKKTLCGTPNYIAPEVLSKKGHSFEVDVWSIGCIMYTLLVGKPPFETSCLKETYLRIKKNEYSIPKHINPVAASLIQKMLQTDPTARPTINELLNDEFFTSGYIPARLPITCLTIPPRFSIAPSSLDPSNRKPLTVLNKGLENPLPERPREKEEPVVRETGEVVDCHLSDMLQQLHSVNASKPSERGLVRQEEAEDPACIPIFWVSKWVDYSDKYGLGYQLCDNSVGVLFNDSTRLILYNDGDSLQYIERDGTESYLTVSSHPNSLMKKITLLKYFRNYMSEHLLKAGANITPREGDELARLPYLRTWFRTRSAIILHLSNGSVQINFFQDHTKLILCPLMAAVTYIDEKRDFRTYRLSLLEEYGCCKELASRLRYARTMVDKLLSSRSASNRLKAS
VDR inh: inhibitors of human vitamin D receptor; VDR-SRC2-3 peptide fluorescence polarization, 2 h; Potency, µM, for inactives: max response, negative = inhibition, hits mostly inhibitors; actives 0.93% (n = 400,000)
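Fluorescence polarization assay measuring small-molecule disruption of VDR binding to the coregulator peptide SRC2-3. Compounds were pin-transferred (23 nl) into the reagent mix and incubated 2 h at room temperature before reading.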
* = called active by the depositor; ? = inconclusive; / = no result shown; [ ] = dose if it differs, or a comment. Compounds with a hit are over-represented: about 18% of the library has one in this group of screens. The call rests on the fitted dose curve; in most records, active means well fitted curve in the direction sought with a large enough effect; inconclusive means small, poorly fitted or top-dose-only effect, or another doubt; inactive means no such curve, though single readings can be large; an effect the other way counts as inactive or inconclusive. On the % scale 0 is the no-effect control and ±100 the full control effect; potency means the concentration at half of the fitted maximal effect.

SMILES | TDP1 cell CPT | GCN5L2 inh | TDP1 cell noCPT | TDP1 inh | PLK1 PBD inh | VDR inh
Cc1cc(O)c(C(=O)c2cnc3c(c2)COc2ccccc2-3)cc1Cl | ? | -7% | ? | 8% | / | 9%
CC(C)c1c(C(=O)N/N=C/c2ccc(OCc3ccccc3)cc2)nnn1-c1nonc1N | ? | -5% | ? | 4% | -11% | -13%
COc1ccc(C(=O)OCC(=O)Nc2c(C)n(C)n(-c3ccccc3)c2=O)cc1OC | -4% | 1% | 11% | 1% | 0% | 11%
CC(=O)c1ccc(N2CCN(C(=O)CCCCn3c(=O)[nH]c4ccsc4c3=O)CC2)cc1 | 13µM* | -10% | 23µM* | 3% | / | 4%
O=C(c1ccccc1)N1CCCCC(S(=O)(=O)c2ccc3ccccc3c2)C1=O (stereo not drawn) | -7% | 7% | -19% | 5% | -6% | 9%
Cc1ccc(NC(=O)Cn2c(=O)n(Cc3ccco3)c(=O)c3sc4ccccc4c32)c(C)c1 | ? | -8% | -18% | 6% | / | 3%
O=C(/C=C/c1ccc([N+](=O)[O-])cc1)Nc1cccc(S(=O)(=O)NC2=NCCCCC2)c1 | 15µM* | -3% | 15µM* | 0% | 2% | -16%
CCC(=O)N(Cc1cc2cc(OC)ccc2[nH]c1=O)c1ccc(C)cc1 | ? | -22% | 10µM* | / | -10% | -7%
COc1ccccc1NC(=O)/C(C#N)=C/C=C/c1ccco1 | 1.3µM* | 1% | 1.2µM* | 3% | -4% | 36%
Cc1ccccc1NC(=O)C1C2CCCC1C2c1ccccc1 (stereo not drawn) | 18µM* | -7% | ? | 4% | -3% | -8%
O=C(CSc1nnc(COc2ccc(Cl)cc2)o1)NC1CC2CCC1C2 (stereo not drawn) | -1% | -3% | ? | / | ? | ?
O=C1c2ccccc2C(c2nnnn2-c2ccc3c(c2)OCCO3)N1Cc1cccs1 (stereo not drawn) | ? | / | ? | / | -15% | /
Cc1c(NC(=O)c2ccccc2)cccc1[N+](=O)[O-] | -1% | 5% | -9% | 4% | -4% | 3%
COc1cccc([C@@H]2Oc3ccc(Br)cc3C(=O)[C@H]2O)c1 | / | / | / | 5% | / | /
CCOc1cc(CNCCSc2nnnn2C)ccc1OCc1ccc(Cl)cc1Cl | 26µM* | -4% | 26µM* | 2% | / | -10%
COCCNC(=O)CC(NS(=O)(=O)c1ccc(C)cc1)c1ccco1 (stereo not drawn) | -1% | -8% | -8% | -4% | 1% | -13%
O=C(NC(NC1CCS(=O)(=O)C1)C(Cl)(Cl)Cl)c1ccc(Br)cc1 (stereo not drawn) | 8.2µM* | -9% | 7.3µM* | -2% | -1% | 24%
Cc1ccc(CCNC(=O)C2CCN(Cc3nc(-c4ccccc4C)oc3C)CC2)cc1 | 13µM* | -2% | 18µM* | 6% | / | ?
O=C(Nc1cccc(S(=O)(=O)N2CCCCC2)c1)c1c2c(nc3ccccc13)CCN(Cc1ccccc1)C2 | 21µM* | -6% | 18µM* | 4% | 0% | 5%
Cc1cc(C)nc(NC(=O)c2c(F)c(F)c(F)c(C(=O)Nc3cc(C)cc(C)n3)c2F)c1 | ? | / | 16µM* | / | -13% | -13%
CCC(C)c1ccccc1N1CC(C(=O)NCCCn2nc(C)cc2C)CC1=O (stereo not drawn) | -16% | -2% | 1% | 1% | 2% | -25%
CC(C)(C)NC(=O)C12CCC(C)(c3nc4ccccc4nc31)C2(C)C (stereo not drawn) | 11µM* | -10% | 22µM* | 3% | -5% | 8%
CCC(C(=O)OC)n1cnc2c(cnn2-c2ccc(F)cc2)c1=O (stereo not drawn) | -27% | -1% | ? | 3% | / | 10%
Cc1ccnc(NC(=O)CCC(=O)N(CC(=O)NC2CCCCC2)Cc2ccc3c(c2)OCO3)c1 | / | -6% | / | 5% | / | /
Cc1noc(NS(=O)(=O)c2ccc(NC(=O)c3cc(-c4ccccc4Cl)nc4ccccc34)cc2)c1C | -8% | -11% | 10% | 8% | 38µM* | -17%
SMILES | TDP1 cell CPT | GCN5L2 inh | TDP1 cell noCPT | TDP1 inh | PLK1 PBD inh | VDR inh
Cc1[nH]c2ccccc2c1C(=O)CSc1ccc(Cl)cc1 | 23µM* | -4% | ? | 0% | 12µM* | ?
CC(NC(=O)c1cccc(S(=O)(=O)N2CCN(C)CC2)c1)c1ccc(Cl)cc1Cl (stereo not drawn) | ? | -5% | ? | ? | 5% | -12%
CCN(CC)c1ccc(/C=C/c2ccncc2)cc1 | 0.18µM* | / | 0.32µM* | / | / | /
CC(=O)NCCNc1nc(-c2ccccc2Cl)nc2ccccc12 | ? | 1% | ? | 11%[56.1 µM] | / | 8%
O=C(Nc1nc(Nc2cc(F)cc(F)c2)nc(NC2CCCC2)n1)OCc1ccccc1 | / | / | / | 1% | / | /
c1ccc(CC2CCN(C(c3cccs3)c3nnnn3C3CCCC3)CC2)cc1 (stereo not drawn) | ? | -3% | ? | 5% | -7% | -5%
CCNc1ncc2nc(-c3cccs3)c(=O)n(Cc3cccc(OC)c3)c2n1 | -15% | -5% | -3% | / | / | -14%
O=C(COc1ccccc1[N+](=O)[O-])NCC1(N2CCOCC2)CCCCC1 | ? | 0% | 21µM* | 0% | -2% | 5%
CC1CCN(C(=O)CSc2nncn2-c2ccccn2)CC1 | -20% | -3% | -1% | 2% | 27µM* | ?
C=CCn1c(SCC(=O)c2ccc(O)c(O)c2)nnc1-c1ccc(C)cc1 | 16µM* | -26% | ? | -11% | -2% | 0%
CCOC(=O)C1=CCN(S(=O)(=O)c2ccccc2Br)C1c1ccc(F)cc1 (stereo not drawn) | ? | / | ? | / | -7% | /
Cc1nc2ccc(NC(=O)c3cc(S(=O)(=O)N(C)c4ccccc4)ccc3Cl)cc2s1 | 1.8µM* | -2% | 1.8µM* | -3% | 17% | -14%
O=C1NC[C@H](Cc2ccccc2)N(C[C@@H]2CCCN2C[C@H](Cc2ccc(O)cc2)N2C[C@H](Cc3ccc(O)cc3)N(CCc3ccccc3)C(=O)C2=O)C1=O | 3% | / | -5% | / | 5% | /
CCc1ccc(N2C(=O)C(Cl)=C(N3CCOCC3)C2=O)cc1 | ? | -5% | -25% | -1% | -20% | ?

From PubChem
